An excerpt weighted towards active compounds, which were near 19% of everything screened.
IL1B secr inh: qHTS for Inhibitors of Inflammasome Signaling: IL-1-beta AlphaLISA Primary Screen; activity change, % at 57.5 µM; actives 4.7% (n = 360,000); THP-1 LPS/ATP IL-1B secretion, AlphaLISA, 16 h; hits give low values; in the data active = activity change below about -50%; inconclusive = mostly about -30% to -49%; also: % is scaled to controls: 0 for no effect and ±100 for the full control effect
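Secreted IL-1B measured by AlphaLISA bead assay after 16 h compound exposure of THP-1 cells; compounds (final up to 57.5 uM) added 1 h before LPS (250 ng/mL) and ATP (1.25 mM) stimulation; lower signal means less secretion.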
TGFb SMAD3 inh: qHTS for Inhibitors of TGF-b | HepG2 CAGA-GFP TGF-b/SMAD3 reporter, GFP fluorescence, 18 h; TGF-beta stimulated, 500 pg/mL final | Potency, µM (doses to about 46.1 µM), without a hit: at the highest dose activity, negative = inhibition, usual class: inhibitors | actives 1.2% (n = 410,000) | AID 588855, 2011; also: potency is read from the fitted curve at half-maximal effect; % is scaled to controls: 0 for no effect and ±100 for the full control effect; nearly all actives have a fitted effect of over 65% in size
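GFP signal (ex488/em500-530) from TGF-beta-stimulated HEPG2 CAGA-GFP cells, 500 pg/mL final, 18 h at 37 degrees C in DMEM plus 1% FBS, normalized to unstimulated and DMSO-stimulated controls.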
TDP1 cell noCPT: qHTS for Inhibitors of human tyrosyl-DNA phosphodiesterase 1 (TDP1): qHTS in cells in absence of CPT. DT40 Tdp1-/- hTDP1 cells, no CPT, ATP luminescence, 48 h. Potency, µM (doses to about 46.2 µM), for the others: top-dose activity change, negative = growth inhibition, usual class: inhibitors. actives 15% (n = 420,000). AID 686978, 2013; also: potency is read from the fitted curve at half-maximal effect; % is scaled to controls: 0 for no effect and ±100 for the full control effect; nearly all actives have a fitted effect of over 55% in size
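Stably hTDP1-transfected Tdp1-null chicken DT40 cells were treated with library compounds minus camptothecin and grown for at least 48 hr at 37 °C, after which cellular ATP was quantified by luminescence.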
ASM inhibitor: Inhibitors of Secretory Acid Sphingomyelinase (S-ASM): qHTS; Sphingomyelin phosphodiesterase (Homo sapiens), P17405; placental ASM, HMU-PC fluorogenic substrate, 60 min; Potency, µM (series often up to 57.5 µM), without a hit: at the top dose activity change, negative = inhibition, actives largely listed as inhibitors; actives 0.006% (n = 340,000); AID 504937, 2011; also: potency is read from the fitted curve at half-maximal effect
Target sequence (P17405 47-631 limits assumed): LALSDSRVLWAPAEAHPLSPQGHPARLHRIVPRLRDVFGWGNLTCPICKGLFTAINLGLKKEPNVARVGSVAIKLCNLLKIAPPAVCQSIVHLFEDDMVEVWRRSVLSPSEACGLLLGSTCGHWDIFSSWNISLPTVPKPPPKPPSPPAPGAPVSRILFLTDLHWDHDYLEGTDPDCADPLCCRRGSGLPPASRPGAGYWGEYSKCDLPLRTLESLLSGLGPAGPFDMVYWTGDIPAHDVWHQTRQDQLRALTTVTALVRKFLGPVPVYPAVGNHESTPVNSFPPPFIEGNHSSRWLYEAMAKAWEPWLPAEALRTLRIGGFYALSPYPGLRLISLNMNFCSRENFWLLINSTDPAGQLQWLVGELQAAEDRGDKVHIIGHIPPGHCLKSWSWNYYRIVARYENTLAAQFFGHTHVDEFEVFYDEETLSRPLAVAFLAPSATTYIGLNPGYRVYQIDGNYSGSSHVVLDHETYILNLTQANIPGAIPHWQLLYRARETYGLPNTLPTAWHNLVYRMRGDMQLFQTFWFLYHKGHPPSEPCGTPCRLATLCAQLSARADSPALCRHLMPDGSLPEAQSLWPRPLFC
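qHTS format. ASM enzyme prepared from human placenta hydrolyses the fluorogenic substrate HMU-PC0 (9 uM final) over 60 min at 37 °C after a 10 min compound preincubation.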
HepG2 viability: qHTS for Inhibitors of TGF-b: Cytotox Counterscreen; HepG2 CAGA-GFP viability, ATP luminescence, 18 h; Potency, µM (top dose mostly 46.1 µM), inactives show at the top dose activity change, negative = cytotoxicity, hits mostly cytotoxic; actives 0.76% (n = 410,000); also: potency is read from the fitted curve at half-maximal effect
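CellTiter-Glo luminescence gave cytotoxicity after 18 hours at 37 degrees C. The cells were HepG2 CAGA-GFP in 1% FBS DMEM, stimulated with 500 pg/mL TGF-beta after compound addition. %Activity was normalised to no-cell wells (complete cell-killing) and DMSO (no toxicity), and curves were fitted and classified.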
TDP1 cell CPT: qHTS for Inhibitors of human tyrosyl-DNA phosphodiesterase 1 (TDP1): qHTS in cells in presence of CPT; actives 12% (n = 420,000); chicken DT40 Tdp1-/-;hTDP1 cells + 20 nM CPT, ATP luminescence, 48 h; AID 686979, 2013; Potency, µM (highest dose often 46.2 µM), for the others: top-dose activity change, negative = growth inhibition, hits mostly inhibitors; also: potency is read from the fitted curve at half-maximal effect; % is scaled to controls: 0 for no effect and ±100 for the full control effect; nearly all actives have a fitted effect of over 55% in size
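Chicken DT40 Tdp1-/- cells complemented with human TDP1, 400 cells/well, exposed to compounds plus 20 nM camptothecin for at least 48 h at 37 C; viability read as ATP content by CellTiter-Glo luminescence.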
Active calls of the source: *; ? = inconclusive; nt = no result shown. Unless noted, calls follow the shape of the dose curve; as a rule, active = well fitted curve in the direction sought with a large enough effect; inconclusive = small, poorly fitted or top-dose-only effect, or another doubt; inactive = no such curve, though single readings can be large; an effect the other way counts as inactive or inconclusive.

SMILES	IL1B secr inh	TGFb SMAD3 inh	TDP1 cell noCPT	ASM inhibitor	HepG2 viability	TDP1 cell CPT
O=C(NCc1ccncc1)C(=O)NCC1OCCCN1S(=O)(=O)c1ccc(F)cc1 (stereo not drawn)	-3	-10%	6%	2%	-3%	6%
Nc1nc(-c2ccccc2)cn1/N=C/c1ccccc1	?	2%	23µM*	-3%	-1%	?
C(=N\n1cnnc1)/c1cn(Cc2ccccc2)c2ccccc12	-12	13µM*	-22%	-21%	-74%	-12%
CCN(CC)C(=O)[C@H]1CC(CC(=O)NC/C=C(\C)CCC=C(C)C)C(=O)N2CCc3c([nH]c4ccccc34)[C@]12C (stereo partly drawn)	?	16µM*	?	-7%	-104%	23µM*
COc1ccc(CNCCCSc2nnnn2-c2ccccc2)cc1	nt	14%	?	nt	-36%	?
CC1Nc2ncnc(N3CCc4ccccc4C3)c2N(Cc2ccccc2)C1=O (stereo not drawn)	-23	?	?	nt	-27%	21µM*
COc1ccccc1N1CCN(C(=O)c2c(-c3ccccc3)noc2C)CC1	40	24%	7.3µM*	0%	-7%	10µM*
COc1ccc(CCNC(=O)Cc2c(C)c3cc4c(C(C)(C)C)coc4c(C)c3oc2=O)cc1OC	nt	-23%	8.2µM*	nt	-10%	6.5µM*
O=C(NCCCN1CCCCC1)C1CCC(=O)N1CCc1ccccc1 (stereo not drawn)	11	-13%	-8%	-1%	-9%	-31%
O=C(Nc1nc2ccccc2[nH]1)c1ccc(Cl)c(S(=O)(=O)N2CCCC2)c1	-59*	?	16µM*	-8%	-23%	18µM*
Cc1ccc(-c2c[n+](CC(=O)c3ccc(Br)cc3)c3n2CCCCC3)cc1	-95*	-27%	1.6µM*	-4%	-22%	1.5µM*
COc1ccc(OC)c(S(=O)(=O)Nc2ccc3c(c2)N(C(C)=O)CCC3)c1	9	?	-26%	1%	0%	-18%
CSc1cccc(NC(=S)N(CCC(C)C)C2CCN(C(C)C)CC2)c1	-25	?	-20%	-3%	-28%	-8%
C=CC(=O)N1c2ccccc2Sc2ccc(NC(=O)OCC)cc21	-112*	16µM*	29µM*	-4%	-22%	?
CC(=O)Nc1cccc(/C(C)=N/Nc2nc3ccccc3s2)c1	-19	-7%	?	-5%	-30%	?
O=C(c1ccc(CS(=O)(=O)c2ccc(Br)cc2)o1)N1CCN(c2ccc(F)cc2)CC1	-8	4%	23µM*	-4%	-4%	?
N#Cc1cccc(NC(=O)CCN2C(=O)C3CCCCC3C2=O)c1 (stereo not drawn)	9	?	-6%	2%	5%	1%
O=C(O)c1ccc(S(=O)(=O)Nc2ccc3c(c2)OCCO3)cc1	10	0%	6%	3%	19%	6%
CC[C@]12c3[nH]c4cc(CCC(=O)N(C)C)ccc4c3CCN1C(=O)[C@@H](CC(=O)NC/C=C(\C)CCC=C(C)C)C[C@@H]2C(=O)N1CCN(C(=O)c2ccco2)CC1	0	?	5.8µM*	-1%	-46%	10µM*
c1ccc(CCNc2ncnc3scc(C4COc5ccccc5O4)c23)cc1 (stereo not drawn)	0	16µM*	18µM*	-23%	-47%	?
NC(=S)NC(=O)/C=C/c1ccccc1	-96*	-17%	?	4%	2%	-10%
COc1ccc(C2C(=O)N(C3CCC(C)CC3)CC(=O)N2CCc2ccccc2)cc1OC (stereo not drawn)	nt	-11%	?	nt	-20%	?

Screening results as filed in PubChem.
